Experimental data reported in PubChem BioAssay (NCATS).
Results filed as inconclusive are left out. Active and inactive are the calls of the source. Unless noted, calls come from the whole dose curve; as a rule, active = well fitted curve in the direction sought with a large enough effect; inconclusive = small, poorly fitted or top-dose-only effect, or another doubt; inactive = no such curve, though single readings can be large; an effect the other way counts as inactive or inconclusive.

How the values were obtained:
[1] = test system: Zika virus NS2B-NS3 protease (linked construct); test: Primary screen NINDS Rhodamine qHTS for Zika virus inhibitors (AID 1347160)
Outline: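 Percent inhibition, normalized to uninhibited and enzyme-free controls, is fitted to a 4-parameter Hill equation. Fluorescence change comes from a 15-min cleavage of 1.5 microM bis-peptide Rhodamine110 substrate by 25 nM linked NS2B-NS3 at room temperature.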

[2] = HPAF-II Cancer Cell Toxicity qHTS against the NCATS CANVASS Library (AID 1347346)
Outline: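 HPAF-II cells were seeded at 1000 cells/well, allowed to settle for 4 h at 37 degrees C, then exposed to compounds in an 11-point series for 72 h. Viability was read by CellTiter-Glo luminescence.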

[3] = OV-SAHO Cancer Cell Toxicity qHTS against the NCATS CANVASS Library (AID 1347348)
Outline: (§1)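 ATP content after 72 h treatment, detected by CellTiter-Glo luminescence (15min room-temperature development), reflects cell viability. Wells contained 1000 cells and received compounds at 11 concentrations.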

[4] = Panc-1005 Cancer Cell Toxicity qHTS against the NCATS CANVASS Library (AID 1347349)
Outline: as §1

[5] = U-118MG Cancer Cell Toxicity qHTS against the NCATS CANVASS Library (AID 1347351)
Outline: as §1

[6] = A2780 Cisplatin Sensitive Ovarian Cancer Cell Toxicity qHTS against the NCATS CANVASS Library (AID 1347353)
Outline: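 A2780 cisplatin-sensitive cells (750 per well) were seeded, left 4 h at 37 °C, then pin-dosed in an 11-point series. After 72 h at 37 °C/5% CO2, viability was measured as ATPLite luminescence.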

[7] = UWB1.289-WTBRCA1 Cancer Cell Toxicity qHTS against the NCATS CANVASS Library (AID 1347354)
Outline: (§2)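 Cells were seeded at 1000 per well and allowed to settle 4 hours at 37 degrees C before pin transfer of compounds as an 11-point series. Viability was read by CellTiter-Glo luminescence after 72 hours' exposure.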

[8] = HEK-293 Cancer Cell Toxicity qHTS against the NCATS CANVASS Library (AID 1347355)
Outline: as §2

[9] = HPAF-II 24hr Apoptosis Induction qHTS against the NCATS CANVASS Library (AID 1347356)
Outline: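 HPAF-II cells (500/well) in DMEM + 10% FBS were treated with an 11-point compound series for 24 hours at 37 degrees C. Caspase-3/7 activity was then read by Caspase-Glo DEVD luminescence after 15 min.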

[10] = HEK293 18hr Apoptosis Induction qHTS against the NCATS CANVASS Library (AID 1347357)
Outline: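 HEK293 cells (500/well, DMEM + 10% FBS) treated with an 11-point series for 18 h at 37 degrees C. Caspase-3/7 activity read by Caspase-Glo luminescence after 15 min at room temperature.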

[11] = HEK293 24hr Apoptosis Induction qHTS against the NCATS CANVASS Library (AID 1347359)
Outline: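 Caspase-3/7 activation measured as luminescence from the DEVD-based Caspase-Glo reagent, 15 min at room temperature, following 24-hour compound treatment of HEK293 cells.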

[12] = HPAF-II 18hr Apoptosis Induction qHTS against the NCATS CANVASS Library (AID 1347360)
Outline: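 HPAF-II cells at 500/well were exposed for 18 h at 37 C to an 11-point compound series. Caspase-3/7 activity was read by Caspase-Glo luminescence after 15 min at RT.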

[13] = HEK293 12hr Apoptosis Induction qHTS against the NCATS CANVASS Library (AID 1347361)
Outline: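 HEK293 cells (500/well) were exposed to an 11-point qHTS concentration series for 12 hours at 37 degrees C. Caspase-3/7 activity was then read by DEVD-substrate luciferase luminescence after 15 min at room temperature.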

[14] = target: Luciferin 4-monooxygenase (Photinus pyralis) (UniProt P08659); test: Firefly luciferase counterscreen qHTS: Assay Interference Panel against the NCATS CANVASS Library (AID 1347363)
Outline: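 Luminescence inhibition readout: compounds (11-point qHTS) sat 15 min at room temperature with substrate mix (0.013 mM luciferin and ATP), then firefly luciferase was added and signal read 5 min later.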

[15] = KB-8-5-11 Cancer Cell Toxicity qHTS against the NCATS CANVASS Library (AID 1347364)
Outline: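 KB-8-5-11 cells (500/well) in DMEM + 10% FBS were exposed to compounds in an 11-point qHTS series for 72 hr at 37C, 5% CO2. Viability was read by CellTiter-Glo luminescence.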

[16] = KB-3-1 Cancer Cell Toxicity qHTS against the NCATS CANVASS Library (AID 1347366)
Outline: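 KB-3-1 cells (500/well) in DMEM with 10% FBS were exposed to compounds for 72 h at 37C. Viability was read by CellTiter-Glo luminescence.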

[17] = qHTS for ATAD5 Agonist screened against the NCATS CANVASS Library (AID 1347367)
Outline: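 Luciferase reporter under ATAD5 control, stably integrated in HEK293T cells (2000/well). Compounds (11 points) incubated 16 h at 37C; viability read first by CellTiter-Fluor, then luminescence reporting ATAD5 activation. MMS positive control.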

[18] = G06 Cancer Cell Toxicity qHTS against the NCATS CANVASS Library (AID 1347368)
Outline: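 G06 dog glioma cells seeded at 500 cells/well were exposed to compounds (11-point qHTS series) for 72 hr at 37C, 5% CO2; viability read as ATP content by CellTiterGlo luminescence.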

[19] = MCF7 Cancer Cell Toxicity qHTS against the NCATS CANVASS Library (AID 1347369)
Outline: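 MCF7 cells (500/well) were exposed 72 h at 37 °C to compounds in an 11-point series. Viability was read as ATP content by CellTiterGlo luminescence.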

[20] = J3T Cancer Cell Toxicity qHTS against the NCATS CANVASS Library (AID 1347371)
Outline: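 J3T dog glioma cells (500 cells/well) were exposed to compounds in an 11-point series for 72 hr at 37C, 5% CO2. Cytotoxicity was read as ATP content by CellTiterGlo luminescence.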

[21] = target: Nuclear receptor subfamily 1 group I member 3 (Homo sapiens) (UniProt Q14994); test: qHTS for Constitutive Androstane Receptor (CAR) Antagonist screened against the NCATS CANVASS Library (AID 1347372)
Outline: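 HepG2-CYP2B6-hCAR double-stable cells plated, 4hr attach; cpd pin-transferred; CITCO 50 nM final; 24hr 37C/5% CO2; CellTiter-Fluor 1hr (fluorescence), then ONE-Glo luminescence.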

[22] = target: Nuclear receptor subfamily 1 group I member 3 (Homo sapiens) (UniProt Q14994); test: qHTS for Constitutive Androstane Receptor (CAR) Agonist screened against the NCATS CANVASS Library (AID 1347373)
Outline: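 HepG2 cells stably expressing hCAR and a CYP2B6-2.2kb luciferase reporter were treated for 24hr at 37C with compounds (11-point qHTS) in the presence of 1.5uM PK11195. Reporter activation was read by ONE-Glo luminescence.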

[23] = qHTS for Hypoxia signaling pathway (HIF-1) antagonists against the NCATS CANVASS Library (AID 1347374)
Outline: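 HRE-bla ME-180 cells (2,000/well, 0.5% dialyzed FBS) were pre-incubated 5 h, then given an 11-point compound series plus CoCl2 (60 uM solution as added) for 17 h at 37C. CCF4 β-lactamase read (ex 405, em 460/530 nm) after 2 h at RT.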

[24] = qHTS for Hypoxia signaling pathway (HIF-1) agonists against the NCATS CANVASS Library (AID 1347375)
Outline: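 HRE-bla ME-180 cells (beta-lactamase reporter under hypoxia responsive element) in 0.5% dialyzed FBS medium, 5 h at 37C, then compound 17 h, 11-point qHTS series. CCF4-AM FRET substrate 2 h RT; 460/530 nm emission read.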

[25] = 10-beta competent E. coli microbial cell viability qHTS against the NCATS CANVASS Library (AID 1347376)
Outline: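 10-beta competent E. coli (0.9 OD culture diluted to 0.2 OD) exposed to compounds in an 11-point qHTS series, incubated overnight at 37C, 5% CO2. Viability read as ATP by BacTiter-Glo luminescence after 20 min at room temperature.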

[26] = DH5-alpha competent E. coli microbial cell viability qHTS against the NCATS CANVASS Library (AID 1347377); conditions: outcome: at 46.1 µM (top of the series)
Outline: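 DH5-alpha E. coli suspension (0.9 OD culture diluted to 0.2 OD) exposed to compounds in an 11-point series, overnight at 37C, 5% CO2. Viability read as ATP by BacTiter-Glo luminescence after 20 min at room temperature.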

[27] = qHTS for Inflammasome Signaling Inhibitors: IL-1-beta AlphaLISA screen against the NCATS CANVASS Library (AID 1347379)
Outline: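 Human THP-1 cells were pretreated 1 hr at 37 °C with compounds (up to 57.5 uM final), then stimulated with LPS (250 ng/mL final) and ATP (1.25 mM final). Secreted IL-1B was read by AlphaLISA after 16 hr.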

[28] = Inflammasome Signaling qHTS Counterscreen: IL-1-beta AlphaLISA counterscreen against the NCATS CANVASS Library (AID 1347381)
Outline: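 To flag interference with the AlphaLISA read-out, a known amount of purified IL-1-beta (4 pg) replaced cell supernatant. Detection used anti-IL-1-beta acceptor beads, biotinylated antibody and streptavidin donor beads at room temperature.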

[29] = qHTS for Activators of p53 Stress Response Pathway screened against the NCATS CANVASS Library (AID 1347388)
Outline: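 Beta-lactamase reporter driven by p53 response elements in HCT-116 cells, read as the 460 nm/530 nm emission ratio after CCF4 loading, following 16 h of exposure to an 11-point series. Cell viability was measured in the same wells by CellTiter-Glo luminescence.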

[30] = qHTS for activators of dead-cell proteases activity screened against the NCATS CANVASS Library (AID 1347392)
Outline: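 Compounds are pin-transferred onto attached HepG2 cells, giving 11 final concentrations. After 5 h at 37C, AAF-aminoluciferin reagent is added and luminescence is recorded at room temperature.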

[31] = Vero-766 cells viability qHTS against the NCATS CANVASS Library: Counterscreen for Zika virus inhibition assay (AID 1347394)
Outline: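 Vero 766 cells (1000/well), without Zika virus, were exposed to compounds for 72 h at 37C. Viability was measured by CellTiter Glo luminescence. Media-only wells served as 100% inhibition.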

[32] = qHTS for inhibitors of Wild type Zika virus screened against the NCATS CANVASS Library (AID 1347396)
Outline: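 Using ATP-based luminescence (CellTiter Glo), this screen scores rescue of Vero 766 cells from wild-type Zika killing at 72 h post-infection. Compounds are tested in a concentration series.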

[33] = Redox Reaction Profiling qHTS: Assay Interference Panel against the NCATS CANVASS Library (AID 1347401)
Outline: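 Cell-free redox surrogate: 5 uM resazurin + 200 uM DTT, 50 mM HEPES pH 7.3/50 mM NaCl; cpds pinned, 11-pt qHTS; Ex525/Em598 read t0 and t=15 min, dark.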

[34] = qHTS for inhibitors of Rabies Virus screened against the NCATS CANVASS Library (AID 1347402; calls by dose curve)

Measured: Potency

Chain of Nuclear receptor subfamily 1 group I member 3 (Homo sapiens) (Q14994 whole entry, looked up): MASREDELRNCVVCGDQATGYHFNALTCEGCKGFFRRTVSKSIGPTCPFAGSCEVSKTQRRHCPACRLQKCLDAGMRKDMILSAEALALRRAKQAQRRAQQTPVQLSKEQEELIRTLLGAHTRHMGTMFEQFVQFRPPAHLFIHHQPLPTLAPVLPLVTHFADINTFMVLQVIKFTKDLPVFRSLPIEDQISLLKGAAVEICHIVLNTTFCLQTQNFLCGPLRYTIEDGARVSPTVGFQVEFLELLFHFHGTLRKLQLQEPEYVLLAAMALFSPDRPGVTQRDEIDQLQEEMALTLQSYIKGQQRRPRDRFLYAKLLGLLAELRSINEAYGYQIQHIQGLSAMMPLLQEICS
Chain of Luciferin 4-monooxygenase (Photinus pyralis) (P08659 whole entry, looked up): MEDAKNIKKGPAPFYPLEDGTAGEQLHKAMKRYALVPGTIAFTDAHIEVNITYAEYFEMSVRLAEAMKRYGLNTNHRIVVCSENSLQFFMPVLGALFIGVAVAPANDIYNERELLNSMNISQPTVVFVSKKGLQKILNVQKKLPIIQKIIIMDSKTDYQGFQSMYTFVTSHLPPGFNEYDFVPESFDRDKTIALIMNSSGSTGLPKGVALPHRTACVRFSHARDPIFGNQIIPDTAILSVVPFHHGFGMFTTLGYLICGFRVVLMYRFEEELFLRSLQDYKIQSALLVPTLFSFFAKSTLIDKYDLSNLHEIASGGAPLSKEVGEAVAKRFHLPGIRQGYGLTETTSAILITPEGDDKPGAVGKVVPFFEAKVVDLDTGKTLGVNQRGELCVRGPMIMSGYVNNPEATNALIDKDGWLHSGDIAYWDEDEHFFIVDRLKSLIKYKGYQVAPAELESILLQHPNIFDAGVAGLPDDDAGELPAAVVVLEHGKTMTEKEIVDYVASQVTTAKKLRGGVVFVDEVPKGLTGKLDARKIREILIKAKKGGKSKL

CCCC[C@@H]1CC[C@H]2CCCC(CCC)N12 (some centres undefined)
active: [1] 49.3 µM
inactive: all other assays above
